# Reference: PubChem BioAssay (EPA / NIEHS)
# Results filed as inconclusive are left out. Active and inactive are the calls of the source. The calls were made as follows, unless noted: active = hit-call score of the fitted dose curve at least 0.9, where 1 is the maximum; inconclusive = response in the unintended direction; inactive = score below 0.9.
# Tests used:
# [1] = CEETOX_H295R_MTT_cell_viability: Viability Assessment in the CeeTox HT-H295R MTT Assay (AID 2283718; active = hit-call score of the fitted dose curve at least 0.9, where 1 is the maximum; inactive = score below 0.9)
# Outline: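 MTT reduction (0.5 mg/ml, 4 h at 37 C; absorbance at 570 and 650 nm) gave viability as background-corrected percent change versus controls. H295R cells had 48 h forskolin (10 uM) prestimulation, then 48 h chemical exposure at 0.1% DMSO.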
# [2] = Tanguay_ZF_120hpf_ActivityScore_legacy: (Legacy) Oregon State University Tanguay Lab 120 Hour Post-fertilization zebrafish Assay Score for Activity (AID 2283742);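 as to AC50: dechorionated Tropical 5D wild-type zebrafish embryos held singly per well; static exposure from 6 hpf until 120 hpf at 28 °C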
# Outline: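 Embryos are staged, enzymatically dechorionated at 4 hpf, placed individually at 6 hpf, then held in test chemical (0.64% DMSO) at 28C until 120 hpf. Mortality and malformations are scored by brightfield, with non-mortality endpoints skipped for dead embryos.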
# [3] = Tanguay_ZF_120hpf_TR_legacy: (Legacy) Oregon State University Tanguay Lab 120 Hour Post-fertilization zebrafish Assay for Touch Response (AID 2283667)
# Outline: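 5D WT embryos; static exposure to 120 hpf, 28C, sealed/dark; DMSO 0.64% v/v final. TR scored present/absent; dead embryos excluded. Pos ctrl 5uM trimethyltin chloride.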
# [4] = CCTE_Padilla_ZF_144hpf_TERATOSCORE: (Legacy) CCTE's 144 Hour Post-fertilization zebrafish Assay Teratoscore, Padilla Lab (AID 2283679; active = hit-call score of the fitted dose curve at least 0.9, where 1 is the maximum; inactive = score below 0.9;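 as to AC50: zebrafish embryos with chorions exposed by immersion from 6-8 hpf to 5 dpf with daily renewal; teratogenicity score from eye scoring of death hatching and malformations at 144 hpf; higher score means more developmental defects relative to DMSO baseline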)
# Outline: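 Larvae scored by eye at 144 hpf for death, hatching and malformations after a day in clean Hanks'. Before that, daily-renewed exposure at 80 uM (0.4% DMSO, 26C) from roughly 6-8 hpf through 5 dpf, 4 embryos per chemical.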
# [5] = STM_H9_OrnithineISnorm_perc: Stemina devTOX quickPredict H9 human embryonic stem cell (hESC)-based Assay for Ornithine (ORN) Metabolite Biomarker, Normalized (AID 2283712; active = hit-call score of the fitted dose curve at least 0.9, where 1 is the maximum; inactive = score below 0.9;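 also: ornithine released into spent medium during last day measured by mass spectrometry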)
# Outline: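 H9 human embryonic stem cells kept pluripotent receive test chemical over 72 h, refreshed daily by media exchange. Media from the closing 24 h is deproteinized and analysed by UPLC-HRMS on an amide column; ornithine signal is scaled to labelled standard and vehicle.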
# [6] = STM_H9_CystineISnorm_perc: Stemina devTOX quickPredict H9 human embryonic stem cell (hESC)-based Assay for Cystine (CYSS) Metabolite Biomarker, Normalized (AID 2283713; active = hit-call score of the fitted dose curve at least 0.9, where 1 is the maximum; inactive = score below 0.9)
# Outline: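 H9 hESC, pluripotent; compound 72h, re-dosed q24h with medium change. Last-24h medium → 40% acetonitrile deproteinization → UPLC-HRMS. CYSS area / C13-CYSS standard, then % of 0.1% DMSO median.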
compound,measurement,setting,value
CC(C)(O)c1ccc(CNC(=O)c2cccnc2Oc2ccc3nonc3c2)cc1,outcome,[1],inactive
same,outcome,[2],inactive
c1ccc(C[n+]2cccc3ccccc32)cc1,outcome,[3],inactive
same,outcome,[4],inactive
same,outcome,[1],inactive
same,outcome,[2],inactive
CCCCCCCCOc1ccc(C(=O)c2ccccc2)c(O)c1,outcome,[1],inactive
same,outcome,[2],inactive
CCCCCCCCCC(=O)O,outcome,[3],inactive
same,AC50,[4],65.8 µM (active)
same,outcome,[2],inactive
O=C(O)Cn1c(=O)n(Cc2ccc(Br)cc2F)c(=O)c2ccc(Cl)cc21,outcome,[3],inactive
same,outcome,[1],inactive
same,outcome,[2],inactive
Cc1ccc(C(C)C)cc1,outcome,[3],inactive
same,outcome,[2],inactive
O=C(O)c1ccccc1C(=O)OCc1ccccc1,outcome,[3],inactive
same,outcome,[1],inactive
same,outcome,[2],inactive
Cc1oc2c(NC(=O)c3c(Cl)cccc3Cl)cccc2c1C(C)(C)O,outcome,[3],inactive
same,AC50,[4],8.93 µM (active)
same,outcome,[1],inactive
same,AC50,[2],45.5 µM (active)
O=CCCCC=O,outcome,[3],inactive
same,outcome,[4],inactive
same,outcome,[2],inactive
Clc1ccccc1C(c1ccccc1)(c1ccccc1)n1ccnc1,AC50,[3],25 µM (active)
same,AC50,[4],1.53 µM (active)
same,outcome,[1],inactive
same,outcome,[2],inactive
CC1(C)NC(=O)N(c2ccc([N+](=O)[O-])c(C(F)(F)F)c2)C1=O,AC50,[4],17.2 µM (active)
same,outcome,[2],inactive
CN1C(=O)N(c2ccccc2Br)Cc2cnc(Nc3ccc4c(c3)OCC(CO)O4)nc21 (configuration not stated),AC50,[4],4.31 µM (active)
same,AC50,[5],1.42 µM (active)
same,AC50,[6],1.06 µM (active)
same,outcome,[1],inactive
same,AC50,[2],6.73 µM (active)
c1ccc2n[nH]nc2c1,outcome,[3],inactive
same,outcome,[4],inactive
same,outcome,[2],inactive
CN1C(=O)CC[C@H]1c1cccnc1,outcome,[3],inactive
same,outcome,[5],inactive
same,outcome,[6],inactive
same,outcome,[2],inactive
O=c1[nH]sc2ccccc12,outcome,[3],inactive
same,AC50,[4],16.4 µM (active)
same,outcome,[2],inactive
